Experimental data: PubChem BioAssay (Tox21)
Inconclusive results are not listed. Active and inactive are the calls of the source. Unless noted, calls follow the shape of the dose curve; as a rule, active = well fitted curve in the direction sought with a large enough effect in the repeat runs; inconclusive = weak or mixed curves; inactive = no such curve, though single readings can be large; an effect the other way counts as inactive or inconclusive.

Assays:
[1] = qHTS RealTime-Glo MT Cell Viability Assay in HEK293 cells - 0 hour (AID 1224880); also: top concentration of the series differs between compounds; nearly all actives have a fitted effect of over 45% in size
Summary of the method: (§1)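 Cells were seeded together with NanoLuc luciferase and a prosubstrate that viable cells reduce to a luciferase substrate. After a 5 h incubation at 37 C/5% CO2, compounds were added and luminescence was measured repeatedly during 40 h of treatment.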

[2] = A CellTox Green Cytotoxicity Assay to monitor cytotoxicity in HEK293 cells - 32 hour (AID 1224881); also: nearly all actives have a fitted effect of over 40% in size
Summary of the method: (§2)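 Nonlytic real-time cytotoxicity: HEK293 + CellTox Green reagent plated, 5 h preincubation, pintool compound addition (23 nL in DMSO), 37 C for 40 h, fluorescence measured at successive time points.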

[3] = A CellTox Green Cytotoxicity Assay to monitor cytotoxicity in HepG2 cells - 0 hour (AID 1224882); also: nearly all actives have a fitted effect of over 35% in size
Summary of the method: (§3)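 Read-out is fluorescence of a cyanine dye excluded from live cells that stains DNA of dead HepG2 cells, with signal proportional to cytotoxicity. Plates were read at 0, 8, 16, 24, 32 and 40 h after compound addition.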

[4] = A CellTox Green Cytotoxicity Assay to monitor cytotoxicity in HepG2 cells - 32 hour (AID 1224883); also: nearly all actives have a fitted effect of over 50% in size
Summary of the method: as §3

[5] = A CellTox Green Cytotoxicity Assay to monitor cytotoxicity in HEK293 cells - 8 hour (AID 1224884); also: nearly all actives have a fitted effect of over 35% in size
Summary of the method: as §2

[6] = qHTS RealTime-Glo MT Cell Viability Assay in HepG2 cells - 16 hour (AID 1224885); also: nearly all actives have a fitted effect of over 50% in size
Summary of the method: (§4)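 HepG2 suspension premixed with RealTime-Glo reagents is plated at 600 cells per well and left 5 h at 37 C/5% CO2. Compounds in DMSO then go in, and bioluminescence reflecting viable cell number is recorded over 40 h.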

[7] = qHTS RealTime-Glo MT Cell Viability Assay in HEK293 cells - 24 hour (AID 1224886); also: top concentration of the series differs between compounds; nearly all actives have a fitted effect of over 50% in size
Summary of the method: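 Reads taken at 0, 8, 16, 24, 32 and 40 h from the same wells. HEK293 cells (600/well) carried RealTime-Glo reagents from seeding, with compound added after a 5 h settle at 37 C.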

[8] = qHTS RealTime-Glo MT Cell Viability Assay in HEK293 cells - 8 hour (AID 1224887); also: top concentration of the series differs between compounds; nearly all actives have a fitted effect of over 50% in size
Summary of the method: as §1

[9] = A CellTox Green Cytotoxicity Assay to monitor cytotoxicity in HEK293 cells - 16 hour (AID 1224888); also: nearly all actives have a fitted effect of over 35% in size
Summary of the method: as §2

[10] = qHTS RealTime-Glo MT Cell Viability Assay in HepG2 cells - 0 hour (AID 1224889); also: nearly all actives have a fitted effect of over 50% in size
Summary of the method: as §4

[11] = qHTS assay to identify small molecule antagonists of the estrogen receptor alpha (ER-alpha) signaling pathway using the BG1 cell line in the presence of 0.1 nM 17-beta-estradiol - cell viability counter screen (AID 1259241); also: nearly all actives have a fitted effect of over 40% in size
Summary of the method: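 CellTiter-Fluor read (30 min, 37C) on ER-alpha/ERE-luc VM7Luc4E2 cells; 22 hr compound treatment; agonist 0.1 nM E2 final; same-well multiplex.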

[12] = qHTS assay to identify small molecule antagonists of the androgen receptor (AR) signaling pathway using the MDA cell line in the presence of 0.5 nM R1881 - cell viability counter screen (AID 1259242); also: nearly all actives have a fitted effect of over 45% in size
Summary of the method: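 Counter screen for cytotoxicity run in the same wells as the AR antagonist reporter screen: MDA-kb2 cells were treated 16 hr with test compounds and 0.5 nM R1881, then live-cell protease activity was measured by fluorescence.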

[13] = biological target: Estrogen receptor (Homo sapiens) (UniProt P03372); assay: qHTS assay to identify small molecule antagonists of the estrogen receptor alpha (ER-alpha) signaling pathway using the BG1 cell line in the presence of 0.1 nM 17-beta-estradiol (AID 1259244); also: nearly all actives have a fitted effect of over 50% in size
Chain of Estrogen receptor (Homo sapiens) (P03372 whole entry, looked up): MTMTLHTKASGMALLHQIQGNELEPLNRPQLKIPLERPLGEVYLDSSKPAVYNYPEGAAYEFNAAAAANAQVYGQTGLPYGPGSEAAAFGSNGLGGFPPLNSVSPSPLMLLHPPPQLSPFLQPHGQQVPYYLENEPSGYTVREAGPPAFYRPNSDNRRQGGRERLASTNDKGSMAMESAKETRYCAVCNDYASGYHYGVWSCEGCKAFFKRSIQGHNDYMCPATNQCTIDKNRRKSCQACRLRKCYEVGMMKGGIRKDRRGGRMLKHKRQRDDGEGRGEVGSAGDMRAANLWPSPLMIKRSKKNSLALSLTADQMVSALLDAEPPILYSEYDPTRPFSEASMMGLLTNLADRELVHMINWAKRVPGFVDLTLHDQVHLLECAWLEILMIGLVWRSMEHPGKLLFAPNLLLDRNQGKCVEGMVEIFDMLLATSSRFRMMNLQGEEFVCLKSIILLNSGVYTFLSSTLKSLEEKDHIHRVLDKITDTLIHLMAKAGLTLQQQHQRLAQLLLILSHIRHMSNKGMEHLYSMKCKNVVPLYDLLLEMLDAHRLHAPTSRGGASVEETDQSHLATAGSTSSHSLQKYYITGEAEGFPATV
Summary of the method: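 Cells: VM7Luc4E2, endogenous ER-alpha, 4x ERE-luc stable. Pre-culture 5 d, phenol red-free, charcoal-stripped FBS. Plated 24 h, compound + E2 0.1 nM final, 22 h 37C/5% CO2. Readout ONE-Glo luminescence.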

[14] = qHTS assay to identify small molecule phospholipidosis (PLD) inducers (AID 1259344; active = well fitted curve in the direction sought with a large enough effect; an effect the other way counts as inactive or inconclusive)
Summary of the method: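 HepG2 cells, 900/well, treated with compound plus LipidTOX Red for 24 h at 37 C; amiodarone positive and DMSO negative controls. Fixed with paraformaldehyde/Hoechst, then high-content imaging scored LipidTOX pit count and integrated intensity per well and per cell.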

[15] = qHTS assay to identify small molecule HDAC inhibitors (AID 1259364); also: top concentration of the series differs between compounds; nearly all actives have a fitted effect of over 45% in size
Summary of the method: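 Luminescence from a cell-permeant luminogenic class I/II HDAC substrate reports endogenous deacetylase activity in intact HCT-116 cells treated with compounds for 2 h.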

[16] = qHTS assay to identify small molecule HDAC inhibitors - cell viability counter screen (AID 1259365)
Summary of the method: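 To flag cytotoxic hits, 1,500 wild-type HCT-116 cells per well, plated the day before, receive test compounds for 2hr at 37 C before CellTiter-Glo reagent and a luminescence read.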

[17] = qHTS assay to identify small molecule agonists of the sonic hedgehog signaling (Shh) pathway - cell viability counter screen (AID 1259366); also: nearly all actives have a fitted effect of over 50% in size
Summary of the method: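 Fluorescence from CellTiter-Fluor reports live cells in this counter screen. NIH/3T3-derived Gli1-Luc reporter cells receive test compounds for 24hr at 37C; reagent goes in at 23hr.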

[18] = qHTS assay to identify small molecule antagonists of the sonic hedgehog signaling (Shh) pathway - cell viability counter screen (AID 1259367); also: nearly all actives have a fitted effect of over 55% in size
Summary of the method: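 NIH/3T3-derived Gli1-Luc reporter cells, 2,000/well, plated 4 hr before compound addition, then stimulated with conditioned medium for 24 hr at 37C. Viability measured in the same wells by CellTiter-Fluor fluorescence, reagent added at 23 hr for 1 hr.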

[19] = A CellTox Green Cytotoxicity Assay to monitor cytotoxicity in HepG2 cells - 8 hour (AID 1224890); also: nearly all actives have a fitted effect of over 45% in size
Summary of the method: as §3

[20] = biological target: Androgen receptor (Homo sapiens) (UniProt P10275); assay: qHTS assay to identify small molecule antagonists of the androgen receptor (AR) signaling pathway using the MDA cell line in the presence of 0.5 nM R1881 (AID 1259243); also: nearly all actives have a fitted effect of over 50% in size
Chain of Androgen receptor (Homo sapiens) (P10275 whole entry, looked up): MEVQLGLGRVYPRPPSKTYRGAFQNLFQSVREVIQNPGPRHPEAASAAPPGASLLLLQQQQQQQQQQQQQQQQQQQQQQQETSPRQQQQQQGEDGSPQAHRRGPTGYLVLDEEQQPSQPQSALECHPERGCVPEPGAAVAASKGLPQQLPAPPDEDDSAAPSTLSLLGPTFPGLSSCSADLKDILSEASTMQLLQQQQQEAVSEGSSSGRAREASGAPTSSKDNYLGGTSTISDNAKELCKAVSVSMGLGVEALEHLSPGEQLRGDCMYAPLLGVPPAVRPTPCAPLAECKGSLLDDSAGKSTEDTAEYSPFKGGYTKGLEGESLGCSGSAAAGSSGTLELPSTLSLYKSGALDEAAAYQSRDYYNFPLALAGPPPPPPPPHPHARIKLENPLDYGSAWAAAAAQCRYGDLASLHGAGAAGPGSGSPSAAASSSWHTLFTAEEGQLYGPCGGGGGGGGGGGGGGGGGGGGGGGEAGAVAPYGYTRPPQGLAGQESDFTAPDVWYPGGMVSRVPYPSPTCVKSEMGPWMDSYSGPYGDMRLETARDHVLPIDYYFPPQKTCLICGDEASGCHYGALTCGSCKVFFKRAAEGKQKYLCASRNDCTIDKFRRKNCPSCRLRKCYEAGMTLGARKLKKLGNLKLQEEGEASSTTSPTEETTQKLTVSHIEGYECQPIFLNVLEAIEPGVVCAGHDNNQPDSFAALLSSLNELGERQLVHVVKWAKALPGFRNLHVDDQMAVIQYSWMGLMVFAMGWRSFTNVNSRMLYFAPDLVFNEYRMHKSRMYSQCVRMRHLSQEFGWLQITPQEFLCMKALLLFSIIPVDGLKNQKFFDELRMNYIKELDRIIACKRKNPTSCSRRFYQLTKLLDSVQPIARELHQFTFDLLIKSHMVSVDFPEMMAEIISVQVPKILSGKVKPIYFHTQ
Summary of the method: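 Luciferase luminescence is the read-out: compounds are tested for suppressing 0.5 nM R1881-driven MMTV reporter activity in MDA-kb2 cells after 16 hr at 37C.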
% is scaled to controls: 0 for no effect and ±100 for the full control effect.

CC1CCN(CCCC(=O)c2ccc(F)cc2)CC1
inactive: outcome [1] | Potency [2] | Potency [3] | Potency [4] | Potency [5] | outcome [6] | Potency [7] | Potency [8] | Potency [9] | Potency [10] | outcome [11] | outcome [12] | outcome [13] | Potency [14] | Potency [15] | outcome [16] | Potency [17] | outcome [18]

NC(=S)Nc1cccc2ccccc12
inactive: activity change, negative = cytotoxicity [1] 29.3% [at 6.97 µM] | cytotoxicity increase [2] -1.04% [at 6.97 µM] | cytotoxicity [3] 5.93% [at 6.97 µM] | cytotoxicity increase [4] 0.974% [at 6.97 µM] | cytotoxicity increase [5] 15.1% [at 6.97 µM] | activity change, negative = cytotoxic [6] -0.289% [at 6.97 µM] | activity change, negative = cytotoxicity [7] 15.9% [at 6.97 µM] | activity change, negative = cytotoxicity [8] 11.2% [at 6.97 µM] | activity change [9] 0.057% [at 6.97 µM, stronger effect = higher value] | activity change, negative = cytotoxicity [10] 6.18% [at 6.97 µM] | activity change, negative = cytotoxicity [11] 7.82% [at 8.39 µM] | viability change, negative = cytotoxic [12] 0.661% [at 8.39 µM] | activity change, negative = inhibition [15] 2.32% [at 8.39 µM] | activity change, negative = cytotoxicity [16] -1.1% [at 8.39 µM] | viability change, negative = cytotoxic [17] -0.646% [at 8.39 µM] | viability change, negative = cytotoxic [18] 0.784% [at 8.39 µM]

CC/C=C\CCCCO
inactive: outcome [1] | Potency [2] | Potency [3] | Potency [5] | outcome [6] | Potency [7] | Potency [8] | Potency [10] | Potency [19] | outcome [11] | outcome [12] | outcome [13] | Potency [15] | outcome [16] | Potency [17] | outcome [18]

CCn1cc(C(=O)O)c(=O)c2cc(F)c(N3CCN(C)CC3)cc21
inactive: activity change, negative = cytotoxicity [1] 5.85% [at 15.8 µM] | cytotoxicity increase [2] -8.3% [at 15.8 µM] | cytotoxicity increase [4] -17.6% [at 15.8 µM] | cytotoxicity increase [5] -3.43% [at 15.8 µM] | activity change, negative = cytotoxic [6] 0.92% [at 15.8 µM] | activity change, negative = cytotoxicity [7] 2.21% [at 15.8 µM] | activity change, negative = cytotoxicity [8] 7.74% [at 15.8 µM] | activity change [9] -0.608% [at 15.8 µM, stronger effect = higher value] | activity change, negative = cytotoxicity [10] 5.05% [at 15.8 µM] | cytotoxicity increase [19] -10.7% [at 15.8 µM] | activity change, negative = cytotoxicity [11] 1.73% [at 19 µM] | viability change, negative = cytotoxic [12] 1.22% [at 19 µM] | activity change, negative = inhibition [13] 6.79% [at 19 µM] | Potency [14] | activity change, negative = inhibition [15] -0.624% [at 19 µM] | activity change, negative = cytotoxicity [16] 2.46% [at 19 µM] | viability change, negative = cytotoxic [17] 6.14% [at 19 µM] | viability change, negative = cytotoxic [18] 3.37% [at 19 µM]

CC(C)[N+](C)(C)CC(O)COc1cccc2ccccc12 (stereo not drawn)
inactive: outcome [1] | Potency [2] | Potency [4] | Potency [5] | outcome [6] | Potency [7] | Potency [8] | Potency [9] | Potency [10] | Potency [19] | outcome [11] | outcome [12] | outcome [13] | Potency [14] | Potency [15] | outcome [16] | Potency [17] | outcome [18]

CCCCCCOC(=O)c1ccccc1O
inactive: outcome [1] | Potency [2] | Potency [3] | Potency [4] | outcome [6] | Potency [7] | Potency [8] | Potency [9] | Potency [10] | Potency [19] | outcome [11] | outcome [12] | Potency [20] | outcome [13] | Potency [15] | outcome [16] | Potency [17] | outcome [18]

O=S(=O)(c1cccc2cnccc12)N1CCCNCC1
inactive: outcome [1] | Potency [2] | Potency [3] | Potency [5] | outcome [6] | Potency [7] | Potency [8] | Potency [9] | Potency [10] | Potency [19] | outcome [11] | outcome [12] | Potency [14] | Potency [15] | outcome [16] | outcome [18]

Cc1onc(-c2ccccc2)c1-c1ccc(S(N)(=O)=O)cc1
inactive: outcome [1] | Potency [2] | Potency [3] | Potency [4] | Potency [5] | outcome [6] | Potency [9] | Potency [10] | Potency [19] | outcome [11] | outcome [12] | Potency [14] | Potency [15] | outcome [16] | outcome [18]

NS(=O)(=O)c1cc2c(cc1C(F)(F)F)NC(Cc1ccccc1)NS2(=O)=O (stereo not drawn)
inactive: outcome [1] | Potency [2] | Potency [4] | Potency [5] | outcome [6] | Potency [7] | Potency [8] | Potency [9] | Potency [10] | Potency [19] | outcome [11] | outcome [12] | Potency [20] | Potency [14] | Potency [15] | outcome [16] | Potency [17] | outcome [18]
